Test results: PubChem BioAssay AID624296 (National Center for Advancing Translational Sciences (NCATS), 2012)
Hit rate of the full screen: of about 350,000 compounds, about 9,900 (2.8%) were called active. Roughly 15% stayed inconclusive and do not appear here. Calls follow the shape of the dose curve; as a rule, active = well fitted activation curve with a large enough effect; inconclusive = small, poorly fitted or top-dose-only effect; inactive = no such curve, though single readings can be large or run the other way. The list comes from a sample in which actives are over-represented; it also holds similar structures and randomly drawn compounds.

Assay: A quantitative high throughput screen for small molecules that induce DNA re-replication in MCF 10a normal breast cells. Also: nearly all actives have a fitted effect of over 50% in size. As to activity, positive = re-replication: % of control where 0% means no effect.
Settings: MCF 10A DNA re-replication, Hoechst nuclear intensity, 48 h; series mostly up to 46.1 µM; activity, positive = re-replication: at the top concentration
Potency is read from the fitted curve at half-maximal effect.

Row | SMILES | activity, positive = re-replication | Potency
1 | COc1ccc(CC(=O)N[C@@H]2c3cc(OC)c(OC)cc3C[C@H]2OCc2ccccc2)cc1 | -30.6% (inactive) | 
2 | COc1ccc(Cl)cc1C(=O)NNC(=S)NC(=O)/C=C/c1ccco1 | 13.6% (inactive) | 
3 | COc1ccccc1N1CC(C(=O)Nc2ccc(S(=O)(=O)N3CCOCC3)cc2)CC1=O (stereo unspecified) | -0.803% (inactive) | 
4 | Cc1onc(-c2c(F)cccc2Cl)c1C(=O)N(C)CC(=O)Nc1cccc(F)c1 | 7.52% (inactive) | 
5 | O=C(NCCN1CCOCC1)c1ccc2c(c1)ncn2C1CCCC1 | -3.91% (inactive) | 
6 | COc1cc(/C=N/NC(=O)c2ccccc2)ccc1OS(=O)(=O)c1ccccc1 | -5.96% (inactive) | 
7 | CNS(=O)(=O)c1ccc(C(=O)NCC(=O)NCCc2ccc3c(c2)OCCO3)cc1 | 0.564% (inactive) | 
8 | CCOC(=O)C1=C(CN2CCc3ccccc32)NC(=O)NC1c1cccc([N+](=O)[O-])c1 (stereo unspecified) | -3.56% (inactive) | 
9 | CCCC(O)(CCC)C(=O)NN(C(=O)CCl)c1cccc(C)c1 |  | 14.6 µM (active)
10 | Cc1ccc(S(=O)(=O)CC(=O)Nc2nnc(C)s2)cc1 | 12.8% (inactive) | 
11 | Cc1nc2ccc(N)nc2nc1C | 23.5% (inactive) | 
12 | O=C(N[C@@H]1C/C=C\C[C@@H](CC(=O)N(CCO)Cc2ccccc2)C(=O)N[C@H](Cc2ccccc2)COC1=O)OCC1c2ccccc2-c2ccccc21 | -2.36% (inactive) | 
13 | CSc1nc2ccccc2c(=O)n1Cc1ccc(F)cc1 | -0.253% (inactive) | 
14 | O=C(c1cccnc1)N(Cc1ccccc1)C(=O)c1cccnc1 | -18.6% (inactive) | 
15 | COc1nc(-c2ccc(Cl)cc2)ccc1-c1noc(-c2cccs2)n1 |  | 6.51 µM (active)
16 | O=C(O)c1ccc(S(=O)(=O)c2ccccc2)s1 | -18.7% (inactive) | 
17 | CCCNC(=S)NC1CC2CCCC(C1)N2CC(C)C (stereo unspecified) |  | 14.6 µM (active)
18 | COc1ccc(CNC(=O)CN2C(=O)c3ccccc3S2(=O)=O)cc1 | -2.69% (inactive) | 
19 | CC12CCCCC1=CC(=O)CC2 (stereo unspecified) | -3.75% (inactive) | 
20 | Cc1nnc(NC(=O)Nc2ccc(Cl)c(Cl)c2)s1 | 0.674% (inactive) | 
21 | C[C@@H](NC(=O)OC(C)(C)C)c1nnc(S(=O)(=O)Cc2ccccc2)o1 |  | 18.4 µM (active)
22 | O=C(Nc1ccccc1)c1nnsc1S(=O)(=O)c1ccc(Cl)cc1 |  | 13 µM (active)
23 | O=C(OCc1ccc(-c2ccccc2)cc1)c1cccc(O)c1 |  | 20.6 µM (active)
24 | Cc1nnc2n1N=C(c1ccccc1)CS2 | 1.39% (inactive) | 
25 | O=C(CSc1nc2ccccc2c(=O)[nH]1)Nc1nc(-c2ccc(Br)cc2)cs1 | 16.4% (inactive) | 
26 | FC(F)(F)c1nnc2c3ccccc3c(Cl)nn12 |  | 20.6 µM (active)

Row | SMILES | activity, positive = re-replication | Potency
27 | CCOc1c(OC)cccc1C(=O)NCC1(c2ccccc2)CCCC1 |  | 20.6 µM (active)
28 | CCOC(=O)c1c(-c2ccccc2)oc2ccc(OCC(N)=O)cc12 | 1.72% (inactive) | 
29 | CC1CCN(C(=S)c2cccc([N+](=O)[O-])c2)CC1 | -2.27% (inactive) | 
30 | Cc1cc(N2C(=O)C(O)=C(C(=O)c3ccc(C)o3)C2c2ccc(OCc3ccccc3)cc2)no1 (stereo unspecified) |  | 20.6 µM (active)
31 | Cc1nc(Nc2ccccc2C)c2cnn(C)c2n1 | 21.9% (inactive) | 
32 | OC(COc1ccc(Br)cc1)CN1CCCC1 (stereo unspecified) | 12.5% (inactive) | 
33 | COc1ccc(Cc2nc3ccc(C(=O)NCC4CCOCC4)cc3o2)cc1OC | -2.78% (inactive) | 
34 | CC(=C/c1ccccc1)/C=N/NC(=O)c1cc(C)oc1C | 10.6% (inactive) | 
35 | COc1ccc(C2NCCCC2c2ccccc2)cc1 (stereo unspecified) | 0.784% (inactive) | 
36 | Cc1ccc(N(CC(=O)Nc2cccc(N(C)S(C)(=O)=O)c2)S(C)(=O)=O)cc1 | -6.44% (inactive) | 
37 | COc1ccc(NC(=O)CN(C)C(=O)c2cc(C3CC3)nn2-c2ccccc2)cc1 | 0.411% (inactive) | 
38 | COc1ccc(Cl)cc1NC(=O)COC(=O)c1ccc(Br)o1 | 11.8% (inactive) | 
39 | CSCCC(NC(=O)c1ccccc1)C(=O)N1CCCCCCC1 (stereo unspecified) | -1.68% (inactive) | 
40 | O=c1cc(N2CCN(Cc3ccccc3)CC2)c(-c2ccccc2)n[nH]1 | 1.62% (inactive) | 
41 | COc1ccc(Nc2nnc(C)c3ccccc23)cc1 | -4.32% (inactive) | 
42 | CCOC(=O)c1ccccc1NS(=O)(=O)c1ccc(OC)cc1 |  | 16.4 µM (active)
43 | COc1ccc(/C=N/S(=O)(=O)c2ccccc2)cc1OC | 2.04% (inactive) | 
44 | COc1ccccc1C1=CC(=O)C[C@H](c2ccc(F)cc2)C1 | -0.998% (inactive) | 
45 | CCN(CC)c1ccc(/C=N/NC(=O)c2cnccn2)c(O)c1 |  | 18.4 µM (active)
46 | COc1ccccc1NC(=O)COC(=O)CNC(=O)C1CCCCC1 | 2.67% (inactive) | 
47 | Cc1onc(-c2ccccc2Cl)c1C(=O)OCC(=O)c1ccccc1 |  | 16.4 µM (active)
48 | O=C(c1ccc2c(c1)C(=O)N(Cc1ccncc1)C2=O)N1CCN(S(=O)(=O)c2ccc(OC(F)(F)F)cc2)CC1 | -6.6% (inactive) | 
49 | Cc1ccc(-n2c(O)c(C=Nc3ccc(S(=O)(=O)Nc4ncccn4)cc3)c3ccccc3c2=O)cc1C | -2.8% (inactive) | 
50 | CCN1CCN(C(=O)CSc2ccc(C)cc2)CC1 | 0.479% (inactive) | 
51 | Cc1nc(SCC(=O)NC2CCCCC2C)c(C#N)c(C)c1C (stereo unspecified) | 0.386% (inactive) | 
52 | CCN(CC)S(=O)(=O)c1ccc(CNC(=O)CN2C(=O)NC3(CCc4ccccc43)C2=O)cc1 (stereo unspecified) | 5.09% (inactive) | 

Row | SMILES | activity, positive = re-replication | Potency
53 | O=C(CN1C(=O)c2cccc3cccc1c23)Nc1ccccc1 |  | 20.6 µM (active)
54 | CCN([C@H](CO)C(C)C)S(=O)(=O)c1ccccc1Br | -19.4% (inactive) | 
55 | COc1cnn(-c2ccc([N+](=O)[O-])cc2)c(=O)c1Cl |  | 18.4 µM (active)
56 | CCCn1c(CCNc2nc(-c3ccc(OC)cc3)cs2)nc2ccccc21 | 24.8% (inactive) | 
57 | CN(C)CCCNC(=O)/C=C/c1ccc(OCc2c(F)cccc2Cl)cc1 |  | 23.1 µM (active)
58 | CC1(c2ccccc2)NC(=O)N(CC(=O)N2CC(=O)Nc3ccccc32)C1=O (stereo unspecified) | 0.732% (inactive) | 
59 | Cc1ccc(C(=O)Nc2ccn(C)n2)cc1 | -0.0546% (inactive) | 
60 | Nc1ncnc2c1ncn2[C@@H]1O[C@H](CNCc2cccn2-c2nccs2)[C@@H](O)[C@H]1O | -30.7% (inactive) | 
61 | CC(/C=N/NC(=O)c1ccncc1)=C\c1ccco1 | -2.95% (inactive) | 
62 | S=C(NCc1ccco1)NCc1ccccc1Cl | 2.77% (inactive) | 
63 | O=C(O)c1ccc(NC(=O)C2CCCCC2)cc1 | 0.989% (inactive) | 
64 | Cc1c(Cl)cnc(NC(=O)COC(=O)C2CCCC2)c1Cl | -0.757% (inactive) | 
65 | CCOC(=O)c1ccc(NC(=O)C2CC(=O)N(c3ccc4c(c3)OCCO4)C2)cc1 (stereo unspecified) | -0.605% (inactive) | 
66 | O=c1c(-c2ccccc2)coc2cc(O)ccc12 | -13.7% (inactive) | 
67 | c1ccc(-c2ccc(OCCN3CCOCC3)cc2)cc1 | 10.6% (inactive) | 
68 | COc1ccccc1C1CCN(c2ccc([N+](=O)[O-])cn2)CC1 | 19.6% (inactive) | 
69 | COc1ccc(S(=O)(=O)N(C)C[C@@H]2Oc3ccc(NC(=O)Nc4c(C)noc4C)cc3C(=O)N([C@H](C)CO)C[C@@H]2C)cc1 | 1.93% (inactive) | 
70 | COC(=O)Cc1nc2c(N)nc(N)nc2[nH]c1=O | -1.99% (inactive) | 
71 | CC1CCCC(NC(=O)c2cc(-c3ccncc3)nc3ccccc23)C1C (stereo unspecified) | 182% (inactive) | 
72 | CN(Cc1ccccc1)C(=O)COC(=O)/C=C/c1ccc2c(c1)OCO2 | 2.86% (inactive) | 
73 | COCC(=O)Nc1ccc(Br)cc1 | -6.21% (inactive) | 
74 | COc1ccc(NC(C)=O)cc1NC(=O)CN1CCN(C2c3ccccc3-c3ccccc32)CC1 |  | 20.6 µM (active)
75 | Cn1c(CNC(=O)c2ccco2)nnc1SCC(=O)N1CCN(c2ccccc2)CC1 | 2.16% (inactive) | 
76 | CCOC(=O)C1=CN(Cc2ccc(Br)cc2)S(=O)(=O)NC1C (stereo unspecified) | -1.7% (inactive) | 
77 | CCN(C[C@H]1N[C@@](CC)(C(=O)OC)[C@H]2C(=O)N(Cc3ccccc3)C(=O)[C@@H]12)S(=O)(=O)c1ccc(C(F)(F)F)cc1 | -4.29% (inactive) | 
78 | O=C(CSc1cccc[n+]1[O-])c1ccc(-c2ccccc2)cc1 |  | 8.2 µM (active)

Row | SMILES | activity, positive = re-replication | Potency
79 | CC(=O)Nc1ccc(NC(=O)C(C)OC(=O)c2ccccc2C(=O)c2ccc(Cl)c([N+](=O)[O-])c2)cc1 (stereo unspecified) |  | 16.4 µM (active)
80 | NNc1nc2c(Cl)cccc2s1 |  | 16.4 µM (active)
81 | COc1ccc(C(=O)COC(=O)c2c(C)noc2C)cc1Cl | -7.07% (inactive) | 
82 | O=C(COc1cccc(-n2cnnn2)c1)NCCC1=CCCCC1 | 8.98% (inactive) | 
83 | COc1cc2ccccc2cc1C(=O)Nc1ccc(NC(=O)c2cccs2)cc1 | 5.54% (inactive) | 
84 | O=C(CSc1ccccc1)Nc1cccc(S(=O)(=O)N2CCCCC2)c1 | 23% (inactive) | 
85 | C=CCOC(=O)C1=C[C@@H](c2ccc3c(c2)OCO3)C[C@@H](OCCCCO)O1 | 2.54% (inactive) | 
86 | O=C(Nc1cccc2ncccc12)c1ccc(-c2ccc(Cl)cc2Cl)o1 | 15.5% (inactive) | 
87 | O=S(=O)(c1ccc(F)cc1)N1CCN(Cc2ccccc2C(F)(F)F)CC1 | 13.5% (inactive) | 
88 | O=C(Nc1ccncc1)c1cc(-c2ccccn2)nc2ccc(Br)cc12 | -3.49% (inactive) | 
89 | CCOC(=O)CNC(=O)N1c2ccccc2Sc2ccccc21 | -0.866% (inactive) | 
90 | COC(=O)Cc1cc(=O)oc2c(C)c(O)ccc12 | -7.36% (inactive) | 
91 | CCOC(=O)N1CCN(CC(=O)c2c(C)[nH]c3ccccc23)CC1 | 12% (inactive) | 
92 | O=C(Nc1ccc(F)cc1)C1CCN(C(=O)c2ccc([N+](=O)[O-])cc2)CC1 | 11.3% (inactive) | 
93 | O=C(COC(=O)c1n[nH]c2ccccc12)Nc1ccccc1Br | 1.38% (inactive) | 
94 | O=C(OCC(=O)N1CCCCCC1)c1ccc(Cl)nc1 | 0.256% (inactive) | 
95 | Cc1ccc(C(=O)NCCNC(=O)c2ccccc2)cc1 | -1.61% (inactive) | 
96 | CC(=NNC(=O)c1ccncc1)c1ccc(Cl)c(Cl)c1 | -0.649% (inactive) | 
97 | O=C(CN1CCCSc2ccccc21)N1CCN(S(=O)(=O)c2ccccc2)CC1 | 13.1% (inactive) | 
98 | CN(C)c1ccc(CSc2ccccc2)cc1 | 0.453% (inactive) | 
99 | Cc1oc2c(F)c(F)c(F)c(F)c2c1S(=O)(=O)Nc1cccc(C(F)(F)F)c1 |  | 16.4 µM (active)
100 | Cc1ccc(O)c(NC(=O)COc2cc(C)ccc2C)c1 | -0.0794% (inactive) | 
101 | Cc1ccc(C(=O)CSc2ccccc2C(=O)O)cc1 | -0.299% (inactive) | 
